5 compounds from PubChem BioAssay can be followed below.

Molecules are shown by their SMILES. Active and inactive are the calls of the source.

A short description of test [1]: binders of probe aFSTL3 on microarray, primary screen, stem cell growth factor project, biochemical, small-molecule microarray, fluorescence 635/667 (AID 1064).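 Note: measures binding of the biotinylated anti-FSTL3 antibody to printed compounds.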 The note with it: higher = more signal.
Test [2] in a line: binders from COS7 lysate, DM2A8 probe, primary screen, torsin A project, cell lysate, small-molecule microarray, fluorescence 635/667 (AID 1065). The following applies: higher = more signal, COS7 lysate expressing mutant human TOR1A.
The nature of test [3]: binders of probe aFGF2 on microarray, primary screen, stem cell growth factor project, biochemical, small-molecule microarray, fluorescence 635/667 (AID 1067).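 Note: measures binding of biotinylated aFGF2 protein to printed compounds on slides; z-score merges feature fluorescence and signal-to-noise across triplicate slides.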 The note with it: higher = more signal.
Test [4] can be described thus: binders of probe aFGF10 on microarray, primary screen, stem cell growth factor project, biochemical, small-molecule microarray, fluorescence 635/667 (AID 1071).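 Note: score merges 667 nm spot intensity and signal to noise from triplicate slides.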 The note with it: higher = more signal.
The target of test [5] is Neurogenic locus notch homolog protein 2 (Homo sapiens) (UniProt Q04721). As to the kind of experiment: Notch2 binders on small-molecule microarrays, primary screen, biochemical, small-molecule microarray, 635 nm fluorescence, stem cell growth factors (AID 1073). The following applies: Notch2 binding, higher = more signal.
Chain of Neurogenic locus notch homolog protein 2 (Homo sapiens) (Q04721 whole entry, looked up, canonical isoform): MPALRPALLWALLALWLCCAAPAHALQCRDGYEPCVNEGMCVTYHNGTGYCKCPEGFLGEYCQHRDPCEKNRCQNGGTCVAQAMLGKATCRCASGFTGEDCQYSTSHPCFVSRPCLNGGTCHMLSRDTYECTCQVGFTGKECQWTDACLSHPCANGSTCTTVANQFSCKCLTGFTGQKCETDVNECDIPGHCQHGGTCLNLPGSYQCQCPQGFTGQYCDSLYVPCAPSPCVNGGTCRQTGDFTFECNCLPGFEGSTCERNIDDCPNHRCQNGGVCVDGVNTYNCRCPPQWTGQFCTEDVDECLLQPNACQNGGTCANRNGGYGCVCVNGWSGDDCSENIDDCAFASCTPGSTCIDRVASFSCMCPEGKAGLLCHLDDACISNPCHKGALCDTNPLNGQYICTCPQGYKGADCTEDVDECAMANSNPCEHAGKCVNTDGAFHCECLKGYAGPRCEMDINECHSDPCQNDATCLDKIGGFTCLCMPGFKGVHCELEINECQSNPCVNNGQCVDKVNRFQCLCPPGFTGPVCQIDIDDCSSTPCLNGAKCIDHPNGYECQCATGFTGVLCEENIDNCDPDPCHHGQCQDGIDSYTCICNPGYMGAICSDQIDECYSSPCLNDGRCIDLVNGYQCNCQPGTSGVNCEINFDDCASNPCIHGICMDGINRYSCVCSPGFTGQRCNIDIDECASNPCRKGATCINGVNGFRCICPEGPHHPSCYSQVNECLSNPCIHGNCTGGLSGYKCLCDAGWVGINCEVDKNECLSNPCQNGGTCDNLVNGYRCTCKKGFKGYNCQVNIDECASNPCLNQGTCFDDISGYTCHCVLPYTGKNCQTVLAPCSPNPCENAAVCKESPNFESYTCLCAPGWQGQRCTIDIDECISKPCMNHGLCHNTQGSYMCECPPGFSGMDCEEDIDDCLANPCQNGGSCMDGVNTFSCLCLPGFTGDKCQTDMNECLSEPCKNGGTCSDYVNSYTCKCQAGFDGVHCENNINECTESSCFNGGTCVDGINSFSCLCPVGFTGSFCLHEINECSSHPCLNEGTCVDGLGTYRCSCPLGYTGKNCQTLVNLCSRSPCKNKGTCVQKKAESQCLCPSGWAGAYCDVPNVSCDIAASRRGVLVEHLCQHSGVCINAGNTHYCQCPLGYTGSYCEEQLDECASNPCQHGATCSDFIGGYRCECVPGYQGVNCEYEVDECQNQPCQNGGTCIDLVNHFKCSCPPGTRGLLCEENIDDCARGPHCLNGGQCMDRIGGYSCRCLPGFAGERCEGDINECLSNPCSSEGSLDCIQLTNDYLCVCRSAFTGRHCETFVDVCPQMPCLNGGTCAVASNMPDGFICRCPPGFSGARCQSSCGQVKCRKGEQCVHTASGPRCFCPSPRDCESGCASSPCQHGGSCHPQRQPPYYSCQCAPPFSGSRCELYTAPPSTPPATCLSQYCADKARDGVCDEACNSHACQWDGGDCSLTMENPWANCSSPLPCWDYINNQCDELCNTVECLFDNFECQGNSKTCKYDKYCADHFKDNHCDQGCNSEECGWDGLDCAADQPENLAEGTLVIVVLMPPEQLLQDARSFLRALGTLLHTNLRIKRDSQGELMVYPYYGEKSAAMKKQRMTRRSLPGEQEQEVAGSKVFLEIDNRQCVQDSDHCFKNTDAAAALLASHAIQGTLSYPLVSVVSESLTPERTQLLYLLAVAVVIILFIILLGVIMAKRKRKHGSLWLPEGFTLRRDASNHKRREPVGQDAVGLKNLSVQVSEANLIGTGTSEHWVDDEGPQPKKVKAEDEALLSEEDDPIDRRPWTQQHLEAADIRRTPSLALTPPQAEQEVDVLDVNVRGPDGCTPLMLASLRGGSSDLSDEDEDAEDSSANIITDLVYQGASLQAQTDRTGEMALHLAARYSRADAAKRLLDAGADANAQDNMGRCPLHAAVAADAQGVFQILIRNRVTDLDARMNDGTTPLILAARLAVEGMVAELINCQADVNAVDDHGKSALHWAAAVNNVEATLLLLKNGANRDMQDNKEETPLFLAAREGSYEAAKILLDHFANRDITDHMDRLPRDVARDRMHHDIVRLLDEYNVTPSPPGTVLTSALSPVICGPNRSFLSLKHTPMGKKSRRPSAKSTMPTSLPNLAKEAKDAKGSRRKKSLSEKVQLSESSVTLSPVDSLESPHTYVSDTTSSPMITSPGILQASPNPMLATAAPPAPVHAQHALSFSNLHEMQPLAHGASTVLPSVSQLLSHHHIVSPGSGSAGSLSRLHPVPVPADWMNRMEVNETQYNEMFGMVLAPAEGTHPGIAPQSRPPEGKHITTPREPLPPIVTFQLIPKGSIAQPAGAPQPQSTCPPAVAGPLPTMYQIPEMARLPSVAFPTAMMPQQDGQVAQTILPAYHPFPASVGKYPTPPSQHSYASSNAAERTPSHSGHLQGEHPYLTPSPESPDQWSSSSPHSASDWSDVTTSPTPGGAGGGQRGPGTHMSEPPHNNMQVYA
In test [6] the target is Pro-neuregulin-1, membrane-bound isoform (Homo sapiens) (UniProt Q02297). Put plainly: NRG1 binders on small-molecule microarrays, primary screen, psychiatric disease protein project, biochemical, small-molecule microarray, fluorescence 635/667 (AID 1075).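 Note: score combines 667 nm spot fluorescence with signal to noise.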 The following applies: NRG1 binding, 635 nm fluorescence, higher = more signal.
Chain of Pro-neuregulin-1, membrane-bound isoform (Homo sapiens) (Q02297 whole entry, looked up, the tested form may be a part, canonical isoform): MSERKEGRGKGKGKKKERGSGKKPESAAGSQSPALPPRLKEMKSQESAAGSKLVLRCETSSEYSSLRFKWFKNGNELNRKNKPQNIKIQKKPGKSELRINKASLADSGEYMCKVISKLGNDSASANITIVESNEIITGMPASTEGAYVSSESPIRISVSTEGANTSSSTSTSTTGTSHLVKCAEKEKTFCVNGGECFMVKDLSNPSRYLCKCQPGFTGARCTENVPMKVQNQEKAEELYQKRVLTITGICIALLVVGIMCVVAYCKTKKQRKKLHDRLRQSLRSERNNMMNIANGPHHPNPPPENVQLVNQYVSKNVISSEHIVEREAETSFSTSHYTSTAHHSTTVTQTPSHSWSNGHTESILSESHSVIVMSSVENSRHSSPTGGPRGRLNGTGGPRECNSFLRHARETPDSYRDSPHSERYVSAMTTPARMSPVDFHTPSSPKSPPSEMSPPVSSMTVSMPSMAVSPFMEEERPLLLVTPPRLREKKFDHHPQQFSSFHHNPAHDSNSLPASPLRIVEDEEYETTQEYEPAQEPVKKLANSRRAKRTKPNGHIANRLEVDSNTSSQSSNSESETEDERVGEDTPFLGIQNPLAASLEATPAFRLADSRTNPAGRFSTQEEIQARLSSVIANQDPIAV
For test [7], the system named is Neuregulin-1 EGF-like domain. As to the kind of experiment: binders of neuregulin-1 EGF-like domain, primary screen, biochemical, small-molecule microarray, 635 nm fluorescence (AID 1081).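 Note: binding of the protein to compounds printed on small-molecule microarray slides.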 The note with it: small-molecule microarray binding, higher = more signal.
Test [8] can be described thus: FRG1 promoter luciferase signal modulators, primary screen, FRG1 inhibition for FSHD, cell-based, C2C12 myotubes, firefly/Renilla luciferase, luminescence (AID 1084). The note with it: higher = more signal, called active from +8 up or from −8 down.
Test [9] can be described thus: binders of probe aFST on microarray, primary screen, stem cell growth factor project, biochemical, small-molecule microarray, fluorescence 635/667 (AID 1086).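 Note: score merges 667 nm fluorescence with signal-to-noise of each printed compound spot.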 The note with it: higher = more signal.
Test [10] in a line: binders of probe aHhip on microarray, primary screen, stem cell growth factor project, biochemical, small-molecule microarray, fluorescence 635/667 (AID 1087).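 Note: score merges spot fluorescence at 667nm with spot signal to noise ratio.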 The note with it: higher = more signal.
Test [11] relates to PRMT1 (protein arginine N-methyltransferase 1). As to the kind of experiment: PRMT1 binders on small-molecule microarrays, primary screen, biochemical, small-molecule microarray, 635 nm fluorescence (AID 1088).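 Note: binding of Prmt1 protein to compounds spotted on small-molecule microarray slides.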 The following applies: small-molecule microarray binding, higher = more signal.
A short description of test [12]: yeast growth modulation, basal conditions, primary screen, YJM789 clinical isolate, OD600, 24 h (AID 1089).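 Note: growth of clinical yeast isolate S. cerevisiae YJM 789 seeded 1000 cells per well; test concentration not given here.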 The note with it: S. cerevisiae YJM789 growth, higher = more signal, called active from +8 up or from −8 down.
Test [13] in a line: fission yeast growth modulation, primary screen, strain 972, OD600, 24 h, no modulator (AID 1090).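 Note: basal condition with compound alone and no growth modifier present; test concentration not given here.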 The note with it: S. pombe 972 growth, higher = more signal, called active from +8 up or from −8 down.
A short description of test [14]: S. cerevisiae growth modulation with rapamycin, primary screen, strain BY4716, OD600, 96 h (AID 1091). Note: test concentration not given here. The note with it: higher = more signal, called active from +8 up or from −8 down.
Test [15] concerns the target Torsin-1A-interacting protein 2 (Homo sapiens) (UniProt Q8NFQ8). As to the kind of experiment: LULL1 binders on small-molecule microarray, primary screen, cell lysate, human LULL1 lysate, 635/667 nm fluorescence (AID 1092).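 Note: probe is lysate of COS7 cells overexpressing human LULL1; score merges per-feature 667 nm fluorescence with signal-to-noise.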 The following applies: hLULL1 lysate binding, 635 nm fluorescence, higher = more signal.
Test [16] in a line: E. coli growth modulation, two-sided OD650, primary screen, E. coli filamentation project, strain DRC41, 24 h (AID 1093).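 Note: MC1000 strain lacking acrAB efflux and sulA so SOS filamentation is blocked; test concentration not given here.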 The note with it: OD650, 24 h, higher = more signal, called active from +8 up or from −8 down.
Test [17] in a line: small-molecule microarray binders of probe aLefty2, primary screen, biochemical, biotinylated probe, 635/667 nm fluorescence (AID 1094).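 Note: score merges spot fluorescence near 667 nm with spot signal-to-noise ratio.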 The following applies: higher = more signal.
Test [18] concerns Noggin (protein binding on small-molecule microarray). Put plainly: Noggin binders on small-molecule microarray, primary screen, biochemical, 635/667 nm fluorescence (AID 1095).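 Note: score merges 667 nm feature fluorescence with signal to noise over triplicate slides.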 The note with it: 635 nm fluorescence, higher = more signal.
The target in test [19] is Neurogenic locus notch homolog protein 3 (Homo sapiens) (UniProt Q9UM47). As to the kind of experiment: NOTCH3 binders on small-molecule microarray, primary screen, biochemical, 635/667 nm fluorescence (AID 1096). The following applies: NOTCH3 binding, 635 nm fluorescence, higher = more signal.
Test [20] in a line: small-molecule microarray binders of probe aEGFR, primary screen, biochemical, biotinylated probe, 635/667 nm fluorescence (AID 1097).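 Note: probe is a biotinylated anti-EGFR antibody binding compounds printed on slides; score combines fluorescence near 667 nm and signal to noise of each spot.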 The note with it: higher = more signal.

Chain of Torsin-1A-interacting protein 2 (Homo sapiens) (Q8NFQ8 whole entry, looked up): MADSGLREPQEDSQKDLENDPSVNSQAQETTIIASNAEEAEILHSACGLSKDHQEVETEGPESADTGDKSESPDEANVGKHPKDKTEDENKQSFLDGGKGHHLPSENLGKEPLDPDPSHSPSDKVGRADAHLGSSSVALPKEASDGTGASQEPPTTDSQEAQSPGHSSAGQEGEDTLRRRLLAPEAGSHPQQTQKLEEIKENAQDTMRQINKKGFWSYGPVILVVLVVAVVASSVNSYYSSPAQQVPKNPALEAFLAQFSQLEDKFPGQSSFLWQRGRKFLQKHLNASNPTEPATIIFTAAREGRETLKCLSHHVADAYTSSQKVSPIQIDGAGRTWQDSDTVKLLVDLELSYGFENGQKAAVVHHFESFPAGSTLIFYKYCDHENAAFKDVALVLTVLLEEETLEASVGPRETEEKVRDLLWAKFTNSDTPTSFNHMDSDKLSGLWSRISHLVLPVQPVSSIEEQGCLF

As to `NCCCCCCNC(=O)[C@@H]1C[C@@H]2C(=O)NCC(=O)N2[C@@H]1c1ccc(O)cc1`, the composite z-score in test [1] is -0.175; in test [2], 0.853; in test [3], -0.14; in test [4], 0.177; in test [5] it was 0.571; in [6], 1.32. For the same compound, the composite z-score in [7] was 1.41; in test [9], 0.703; in test [10] it was -0.207; in test [11] it was 1.56; in test [15] it was 1.01; in test [17] it was -0.0324. Further, the composite z-score in test [18] is 1.58; in [19], 1.07; in test [20], -0.0409. In addition, the z-score in test [8] is 1.03 (inactive); in [12], 0.0703 (inactive); in test [13], 0.467 (inactive); in test [14] it was -0.129 (inactive); in test [16], 1.1 (inactive).
Consider `COC(=O)[C@@]1(Cc2ccc(OC)cc2)[C@H]2c3cc(C(=O)N(C)C)n(C)c3C[C@H]2CN1C(=O)c1ccccc1`, for which the composite z-score in test [1] was found to be 0.32; in [2], 0.35; in [3], 0.24; in test [4], 0.759; in test [5], 1.66; in test [6], 1.85. Further, the composite z-score in test [7] came to 1.18; in [9], 1.48; in test [10], 0.658; in [11], 1.4; in test [15], 3.73; in test [17], 0.654. Further, the composite z-score in test [18] was 0.727; in test [19] it was 1.02; in [20], 0.382. Besides, the z-score in test [8] is 1.76 (inactive); in [12], 0.116 (inactive); in test [13], -0.756 (inactive); in test [14], 9.05 (active); in [16], -1.63 (inactive).
With `CC(C)C(O)C1C=CC2C(=O)N(c3ccccc3)C(=O)C2N1Nc1ccc([N+](=O)[O-])cc1` (stereo not given), the composite z-score in test [1] was 0.549; in test [2], -0.0664; in test [3], 0.0485; in test [4], 0.569; in [5] it was 0.951; in [6], 1.34. For the same compound, the composite z-score in [7] is 0.8; in test [9] it was 0.886; in test [10] it was -0.214; in test [11], 0.118; in test [15], 2.89; in [17] it was 0.0827. Besides, the composite z-score in test [18] was -0.0213; in test [19] it was 0.614; in [20], 0.117. Further, the z-score in test [8] is 1.07 (inactive); in test [12], 0.307 (inactive); in [13] it was 0.815 (inactive); in [14] it was 0.834 (inactive); in [16], 0.171 (inactive).
Consider `COc1cc2c(cc1O)C(C1CC1)N(Cc1sc3ccccc3c1Cl)CC2` (stereo not given), for which the composite z-score in [1] was 0.0766; in test [2], 0.602; in test [3], -0.135; in test [4] it was 0.0173; in [5] it was 0.182; in test [6], -0.214. The composite z-score in [7] is 1.23; in test [9], -0.145; in [10], -0.0994; in test [11], 0.641; in test [15], 3.15; in test [17], -0.0468. Further, the composite z-score was -0.181 in test [18], 0.579 in test [19] and -0.149 in test [20]. Also, the z-score in test [8] was 0.566 (inactive); in [12], -26 (active); in [13] it was -20 (active); in test [14] it was -1.46 (inactive); in test [16] it was -0.587 (inactive).
As for `COc1cc2c(cc1OC)CN(C(=O)[C@@H]1[C@H]3C(=O)O[C@H](c4ccccc4)[C@H](c4ccccc4)N3[C@H](c3ccc(O)cc3)[C@@]13C(=O)Nc1ccccc13)CC2`, the composite z-score in [1] was 0.113; in test [2], 0.797; in [3], -0.0614; in [4] it was 0.257; in test [5], 0.171; in test [6] it was 1.03. Further, the composite z-score in test [7] is 1.16; in [9] it was 0.0729; in test [10] it was 0.0854; in test [11], 1.35; in test [15], 3.04; in [17] it was -0.115. The composite z-score in [18] was 0.497; in test [19], 0.347; in test [20] it was -0.115. Also, the z-score in test [8] is 0.421 (inactive); in test [12] it was 0.27 (inactive); in test [13], -0.0755 (inactive); in test [14] it was 0.637 (inactive); in [16], 3.03 (inactive).
